Data taken from PubChem BioAssay AID623868 (Vanderbilt High Throughput Screening Facility, 2012).
Among all 2,100 compounds or so, about 760 (36%) were called active.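 The calls were made as follows: active = thallium-flux fluorescence traces judged by eye to show enhanced or reduced glutamate response, manual score 1 or -1, so both directions (some results past the limit were not filed as active); inactive = the rest, including fluorescent or raised-baseline compounds.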 Only a sample is shown.

Test: thallium influx changes without GIRK channels – cell-based, HEK-293 rmGlu8, no GIRK, thallium flux, counter-screen for GIRK activator project, confirmation (AID 623868);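 also: extra codes mark interference with 3 for fluorescent and 4 for baseline rise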
Details: thallium flux fluorescence, at 10 µM, actives lie on both sides, codes: 1 enhancer, -1 blocker, 0 none, thallium stimulus containing EC20 glutamate

Row | SMILES | manual score
1 | Cc1cc(-c2n[nH]c(=S)n2/N=C/c2ccc(Br)s2)n[nH]1 | 1 (active)
2 | CCN(CC)C(=S)SCC(=O)Nc1nc(=O)c2ccccc2s1 | 1 (active)
3 | Clc1ccc2[nH]c3c(NCC4CCCO4)ncnc3c2c1 (configuration not stated) | 0 (inactive)
4 | N#Cc1c(N)nc(SCc2ccccc2)c(C#N)c1-c1ccco1 | 0 (inactive)
5 | N=c1oc2ccc3ccccc3c2cc1-c1nc(-c2ccccc2)cs1 | 3 (inactive)
6 | COC(=O)[C@H](Cc1ccccc1)NC(=O)NCCC1=CCCCC1 | 0 (inactive)
7 | CCCCn1c(SCC(=O)NCc2ccco2)nc2ccccc2c1=O | 1 (active)
8 | COc1ccc(C(=O)C2C(c3ccc(-c4ccccc4[N+](=O)[O-])o3)NC(=O)NC2(O)C(F)(F)F)cc1 (configuration not stated) | 0.5 (inactive)
9 | COC(=O)c1ccc(NS(=O)(=O)c2ccc(SC)cc2)cc1 | 0 (inactive)
10 | CS(=O)(=O)c1ccc2nc(NC(=O)Nc3ccc(Cl)c(Cl)c3)sc2c1 | 0 (inactive)
11 | CCN(CC)S(=O)(=O)c1csc(C(=O)NCc2ccccc2)c1 | 0 (inactive)
12 | O=C(Nc1ccc(Br)cc1)C1CCC(=O)N1Cc1ccccc1Cl (configuration not stated) | 0 (inactive)
13 | COc1ccc(/C=N\NC(=S)SCN2C(=O)C3CCC(C)(C2=O)C3(C)C)cc1 (configuration not stated) | 1 (active)
14 | O=C(NC(=S)N1CCCc2ccccc21)c1ccc(Cl)cc1 | 1 (active)
15 | O=C(Nc1nnc(-c2ccccc2Cl)o1)c1ccc(S(=O)(=O)N2CCCCCC2)cc1 | 1 (active)
16 | Cc1ccc(OCC(O)Cn2c(=N)n(Cc3ccccc3)c3ccccc32)cc1 (configuration not stated) | 0 (inactive)
17 | Cc1csc(NC(=S)Nc2cccc(Cl)c2)n1 | 1 (active)
18 | Brc1ccccc1C1=Nn2c(nnc2-c2ccccc2)SC1 | 0 (inactive)
19 | CCc1ccc2c(c1)C1(NN=C(c3cccc4ccccc34)S1)C(=O)N2 (configuration not stated) | 0 (inactive)
20 | COC(=O)c1sccc1NC(=O)CSc1ccccc1NS(=O)(=O)c1cc(Cl)ccc1Cl | 1 (active)
21 | CCN(CC)c1ccc2cc(C=O)c(=O)oc2c1 | 3 (inactive)
22 | Cc1cnc(NC(=O)COc2ccccc2Cl)s1 | 0 (inactive)

Row | SMILES | manual score
23 | CCc1ccc(NCc2cc3c(C)nn(-c4ccccc4)c3[nH]c2=O)cc1 | 0 (inactive)
24 | O=c1c2c(nc3c(-c4ccc(Cl)cc4)c[nH]n13)CCCC2 | 1 (active)
25 | CCOC(=O)C1=C(CC)Nc2ccccc2N=C1NC(=O)Nc1ccc(Cl)c(Cl)c1 | 0 (inactive)
26 | CNC(=S)N=Nc1c(O)[nH]c2ccc(C(C)C)cc12 | 1 (active)
27 | S=c1[nH]cnc2scc(-c3ccccc3)c12 | 1 (active)
28 | COc1cccc(NC(=O)Cn2cc3c(n2)CCCCC3)c1 | 0 (inactive)
29 | CCOC(=O)C1CCCN(c2nc(C)nc3c2oc2ccccc23)C1 (configuration not stated) | 0 (inactive)
30 | C/C(=N\NC(=S)NCCc1ccccc1)c1ccc(C)cc1 | 0 (inactive)
31 | COc1ccc(S(=O)(=O)N(CCc2ccccc2)CC(=O)O)cc1 | 0 (inactive)
32 | O=C(Cc1ccccc1)NC(=S)Nc1cccc(C(F)(F)F)c1 | 0 (inactive)
33 | Cc1ccc(S(=O)(=O)CC(=O)Nc2ccc(S(=O)(=O)Nc3onc(C)c3C)cc2)cc1 | 0 (inactive)
34 | CC1CCc2c(sc(NC(=O)C(=O)NCc3ccco3)c2C#N)C1 (configuration not stated) | 1 (active)
35 | Cc1c(C)[n+](=O)c2c(n1[O-])CCC2 | 0 (inactive)
36 | O=C(Oc1c(Cl)cc(Cl)c2cccnc12)c1ccco1 | 1 (active)
37 | CCOC(=O)C1=C(C)NC2=C(C(=O)C(C(=O)OCC)C(c3ccccc3OC)C2)C1c1ccccn1 (configuration not stated) | 0 (inactive)
38 | FC(F)(F)c1cccc(NC(=S)NCc2ccccc2)c1 | 0 (inactive)
39 | COc1ccc(-n2nnnc2SCC(=O)N2CCOCC2)cc1 | 0 (inactive)
40 | Cc1[nH]n(-c2ccc(F)cc2)c(=O)c1/C=N/c1sc2c(c1C#N)CCCC2 | 3 (inactive)
41 | Cc1onc(-c2ccccc2)c1C(=O)NC(=S)Nc1sc2c(c1C#N)CCCC2 | 1 (active)
42 | C/C(=N/NC(=S)Nc1ccccc1)c1ccc2c(c1)OCO2 | 1 (active)
43 | Cc1cs/c(=N\N=C\c2cccc([N+](=O)[O-])c2)n1Cc1ccco1 | 0 (inactive)
44 | CN(C(=O)CSC1=Nc2ccccc2C2=NC(c3ccccc3)C(=O)N12)C1CCCCC1 (configuration not stated) | -1 (active)

Row | SMILES | manual score
45 | CCNC(=S)N/N=C1\CCCCc2ccccc21 | 0.5 (inactive)
46 | COc1cccc(NC(=O)Cn2cc(C#N)c3ccccc32)c1 | 0 (inactive)
47 | CCOC(=O)C1(C(C)(C)CC)CC(CSc2nc3ccccc3[nH]2)OC1=O (configuration not stated) | 0 (inactive)
48 | CCCn1cc(NC(=O)c2cc(-c3ccccc3)on2)cn1 | 1 (active)
49 | COc1ccccc1C1=Nn2c(nnc2C2CCCCC2)SC1 | 0 (inactive)
50 | C/C(=N\NC(=S)Nc1cccc(C)c1)c1cccc(N)c1 | 1 (active)
51 | CCOC(=O)C1=C(NC(=S)NC(=O)c2ccccc2)c2ccccc2CC1C(C)C (configuration not stated) | 0 (inactive)
52 | Cc1ccc(NC(=S)NCc2ccccc2)cc1[N+](=O)[O-] | 0 (inactive)
53 | O=C(c1ccc2c(=O)n(C3CCCC3)c(=S)[nH]c2c1)N1CCc2ccccc21 | 0 (inactive)
54 | COc1cccc(/C=N/n2c(=S)n(C)c3ccccc32)c1OC | 0 (inactive)
55 | CCn1c(SCC(N)=O)nc2c(c1=O)C1(CCCC1)Cc1ccccc1-2 | 0 (inactive)
56 | CCn1nc(C(=O)OCC(=O)N2CCc3ccccc32)c2ccccc2c1=O | -1 (active)
57 | Fc1ccccc1NC(=S)NN(Cc1ccccc1)c1ccccc1 | 0 (inactive)
58 | CCC1CCCCN1C(=O)c1cc2cc(Br)ccc2oc1=O (configuration not stated) | 0 (inactive)
59 | Clc1ccc2c(c1)-c1nnc(Br)n1-c1ccccc1S2 | -1 (active)
60 | C=CCN(CC=C)C(=S)NC(=O)/C=C/c1ccc(C)cc1 | 1 (active)
61 | COc1ccc2occ(C(=O)c3ccc(N=C(C)N(C)C)cc3)c2c1 | 0 (inactive)
62 | COc1ccc(C/C(C)=N/NC(=S)Nc2ccccc2)cc1 | 1 (active)
63 | S=C(NCCc1ccccc1)Nc1ccc(Cl)cc1Cl | 0 (inactive)
64 | O=C(Cc1cccs1)Nc1cccnc1 | 0 (inactive)
65 | Cc1ccc(/C=N/NC(=S)N2CCOCC2)cc1 | 1 (active)
66 | CCOC(=O)c1c(CNCCN(CC)CC)n(C)c2cc(Br)c(OC)cc12 | 0 (inactive)

Row | SMILES | manual score
67 | Nc1nnc(C(=O)c2ccccc2N)s1 | 0 (inactive)
68 | CCOc1ccc2nc(NC(=O)C(CC)Sc3nc(C)cc(=O)[nH]3)sc2c1 (configuration not stated) | -1 (active)
69 | O=C(NC(=S)Nc1cc([N+](=O)[O-])ccc1Cl)c1ccccc1 | 0 (inactive)
70 | CCN(CC)CCCN1C(=O)c2oc3ccccc3c(=O)c2C1c1cccs1 (configuration not stated) | 1 (active)
71 | COCCn1c(CN(Cc2ccccc2)Cc2ccccc2)nc2c1c(=O)n(C)c(=O)n2C | 0 (inactive)
72 | CCOC(=O)C1=NN(C(=O)c2ccccc2)C(O)(c2ccc(C)cc2)C1 (configuration not stated) | 1 (active)
73 | COc1cccc(C(=O)NCc2cn3ccsc3n2)c1 | 0 (inactive)
74 | N#CC1=C(N)SC(N)=C(C#N)C1CCc1ccccc1 | 0 (inactive)
75 | N=c1c2c(-c3ccccc3)c(-c3ccccc3)n(Cc3ccccc3)c2ncn1CCCO | 0 (inactive)
76 | CCOC(=O)C1=C(O)C(=O)N(c2ccc(S(N)(=O)=O)cc2)C1c1ccccc1 (configuration not stated) | -1 (active)
77 | Cc1ccccc1-c1nc(CN2CCC(C(=O)NCc3ccco3)CC2)c(C)o1 | 0 (inactive)
78 | S=C1CCSc2ccc(Cl)cc2N1 | 1 (active)
79 | O=C(N/C(=N\O)c1ccccc1)Nc1ccc(Cl)cc1 | 0 (inactive)
80 | C=CCn1c(O)c(N=NC(=O)OC(C)(C)C)c2ccccc21 | 1 (active)
81 | Cc1ccc(Cn2c(SCC(=O)N3CC(=O)Nc4ccccc43)nc3ccccc3c2=O)cc1 | 1 (active)
82 | Cc1ccccc1NC1=NC(=S)N(c2ccccc2)C12CCOC(C)(C)C2 (configuration not stated) | 1 (active)
83 | C/C(=N/NC(=O)c1ccncc1)c1cc2ccc(O)cc2oc1=O | 0 (inactive)
84 | O=C(NC(=S)N1CCN(c2ccc([N+](=O)[O-])cc2)CC1)c1ccc(F)cc1 | 1 (active)
85 | Cc1ccc(C)c(N2CCN(C(=O)CCCOc3cc(=O)n(C)c4ccccc34)CC2)c1 | 0 (inactive)
86 | Cc1ccc(OCC(=O)Nc2ccc(C)c(S(=O)(=O)N3CCCCC3)c2)c([N+](=O)[O-])n1 | 0 (inactive)
87 | COc1ccc(CN(CCC#N)C(=S)NC(=O)c2ccccc2)cc1 | 1 (active)
88 | O=C(NC(=S)Nc1ccc2c(c1)OCO2)c1ccccc1 | 1 (active)

Row | SMILES | manual score
89 | Oc1c(C=NCc2ccncc2)sc2ccccc12 | 0 (inactive)
90 | CCN(CC)S(=O)(=O)c1cccc(-c2n[nH]c(=S)n2/N=C/c2ccc(C(=O)OC)cc2)c1 | 1 (active)
91 | Cn1cccc1/C=N/n1c(-c2ccc(C(C)(C)C)cc2)n[nH]c1=S | 0 (inactive)
92 | COc1cccc(NC(=S)N/N=C2/CCCCc3ccccc32)c1 | 1 (active)
93 | FC(F)(F)c1cccc(N2CCN(C(=S)NC3CCCCC3)CC2)c1 | 0 (inactive)
94 | O=C(NC(=S)Nc1ccc(N2CCCCC2)c(Cl)c1)c1cccs1 | 1 (active)
95 | CC1(C)CC(=O)C2=C(C1)OC(/N=C/N1CCOCC1)=C(C#N)C2c1ccccc1 (configuration not stated) | -1 (active)
96 | COc1ccccc1-n1cnnc1SCC(=O)c1cc(C)n(Cc2cccs2)c1C | 0 (inactive)
97 | COc1ccc(C)cc1S(=O)(=O)Nc1cccc(Cl)c1Cl | 0.5 (inactive)
98 | Oc1cccc(Nc2nc(NCC3CCCO3)c3ccccc3n2)c1 (configuration not stated) | 0 (inactive)
99 | CCCCSc1nc(N)c(NC(=O)c2ccco2)c(=O)[nH]1 | 0 (inactive)
100 | Cc1ccc(-c2nnn(CC(=O)NC3CC4CCC3C4)n2)cc1 (configuration not stated) | 0 (inactive)
101 | CCCC(=O)Nc1ccc(NC(=O)C23CC4CC(CC(C4)C2)C3)cn1 | 0 (inactive)
102 | Cc1cc(C=C2C(=O)c3ccccc3C2=O)c(C)n1-c1ccccc1 | 3 (inactive)
103 | COc1ccc2c(c1)Sc1ccccc1N2CCN(C)C | 0 (inactive)
104 | COc1ccc(/C=C2\C(=O)NC(=S)N2C(=O)c2ccc(F)cc2)cc1 | 1 (active)
105 | CCOc1ccc(Br)cc1/C(C)=N\NC1=NCCN1 | 0 (inactive)
106 | O=C(CCc1ccccc1)NNC(=S)NC(=O)c1ccc(Cl)cc1 | 1 (active)
107 | O=C(Nc1cccs1)Nc1c(F)c(F)c(F)c(F)c1F | 0 (inactive)
